Laboratory results taken from the supplement of paper PMC4022240.
± gives the standard deviation.

Key:
Assay in all cases: peptide microarray binding signal (635 nm), min-max normalized on array (fraction of array maximum); higher = stronger binding
Conditions in all cases: peptide region: H3 1-13
[1] = biological target: T1, HaloTag-ATRX ADD domain (163-292)
T1 chain: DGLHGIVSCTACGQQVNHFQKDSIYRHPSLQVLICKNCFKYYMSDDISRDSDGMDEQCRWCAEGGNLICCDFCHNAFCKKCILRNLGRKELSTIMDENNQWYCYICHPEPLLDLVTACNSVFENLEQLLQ
Procedure: (§1)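 Histone 13-mer peptides were synthesized as cellulose conjugates with a C-terminal 20-atom PEG linker and printed in triplicate on nitrocellulose. The sequence given is the unmodified backbone; PTMs (Kme1/2/3, Kac, Sph/Tph, Rme/Rme2a/Rme2s, Rcit) are listed in the label and the 'peptide modifications' condition. Slides were probed at 4 °C for 1 h with biotin-labelled (HQ)5-HaloTag reader fusions (ATRX-ADD, ING2-PHD) then streptavidin-Alexa647, or with rabbit histone antibodies then anti-rabbit Alexa647. The mean 635 nm signal of the triplicate spots was scaled 0-1 between the lowest and highest values on each array.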

[2] = biological target: HaloTag-ING2 PHD (mouse Ing2 200-280)
Procedure: as §1

[3] = biological target: anti-H3K4me3 antibody ab8580
Procedure: as §1

[4] = biological target: anti-H3K9me3 antibody ab8898
Procedure: as §1

[5] = peptide modifications: H3K4me3 H3T6ph, binder concentration: 1:2,000 dilution
[6] = peptide modifications: H3K4me3 H3T6ph, binder concentration: 1:10,000 dilution
[7] = peptide modifications: H3R2cit H3K9me1, binder concentration: 1:2,000 dilution
[8] = peptide modifications: H3R2cit H3K9me1, binder concentration: 1:10,000 dilution
[9] = peptide modifications: H3R2cit H3K4me1, binder concentration: 1:2,000 dilution
[10] = peptide modifications: H3R2cit H3K4me1, binder concentration: 1:10,000 dilution
[11] = peptide modifications: H3K4me3 H3K9ac, binder concentration: 1:2,000 dilution
[12] = peptide modifications: H3K4me3 H3K9ac, binder concentration: 1:10,000 dilution
[13] = peptide modifications: H3K9me1, binder concentration: 1:2,000 dilution
[14] = peptide modifications: H3K9me1, binder concentration: 1:10,000 dilution
[15] = peptide modifications: H3K9me3 H3S10ph, binder concentration: 1:2,000 dilution
[16] = peptide modifications: H3K9me3 H3S10ph, binder concentration: 1:10,000 dilution
[17] = peptide modifications: H3K9me3, binder concentration: 1:2,000 dilution
[18] = peptide modifications: H3K9me3, binder concentration: 1:10,000 dilution
[19] = peptide modifications: H3K9me1 H3S10ph, binder concentration: 1:2,000 dilution
[20] = peptide modifications: H3K9me1 H3S10ph, binder concentration: 1:10,000 dilution
[21] = peptide modifications: H3K9ac H3S10ph, binder concentration: 1:2,000 dilution
[22] = peptide modifications: H3K9ac, binder concentration: 1:2,000 dilution
[23] = peptide modifications: H3K9ac, binder concentration: 1:10,000 dilution

B1: H3 1-13 A R T Kme3 Q Tph A R K S T G G (peptide)
chain: ARTKQTARKSTGG
B1 was tested, and the “peptide microarray binding signal” value ([1]; peptide modifications: H3K4me3 H3T6ph, binder concentration: 50 nM) was 0.00724 ± 0.0003, the “peptide microarray binding signal” value ([1]; peptide modifications: H3K4me3 H3T6ph, binder concentration: 500 nM) was 0.0154 ± 0.0024 and the “peptide microarray binding signal” value ([2]; peptide modifications: H3K4me3 H3T6ph, binder concentration: 10 nM) was 0.169 ± 0.048. The “peptide microarray binding signal” value ([2]; peptide modifications: H3K4me3 H3T6ph, binder concentration: 100 nM) was 0.484 ± 0.12, the “peptide microarray binding signal” value [3, 5] was 0.323 ± 0.064 and the “peptide microarray binding signal” value [3, 6] was 0.404 ± 0.061. The “peptide microarray binding signal” value [4, 5] was 0.0262 ± 0.0036 and the “peptide microarray binding signal” value [4, 6] was 0.00865 ± 0.0019.

B2: H3 1-13 A Rcit T K Q T A R Kme S T G G (peptide)
chain: ARTKQTARKSTGG
In the case of B2, the “peptide microarray binding signal” value ([1]; peptide modifications: H3R2cit H3K9me1, binder concentration: 50 nM) is reported as 0.0233 ± 0.0034, the “peptide microarray binding signal” value ([1]; peptide modifications: H3R2cit H3K9me1, binder concentration: 500 nM) is reported as 0.0804 ± 0.019 and the “peptide microarray binding signal” value ([2]; peptide modifications: H3R2cit H3K9me1, binder concentration: 10 nM) is reported as 0.0313 ± 0.0068. The “peptide microarray binding signal” value ([2]; peptide modifications: H3R2cit H3K9me1, binder concentration: 100 nM) was 0.0512 ± 0.0034, the “peptide microarray binding signal” value [3, 7] was 0.00831 ± 0.0015 and the “peptide microarray binding signal” value [3, 8] was 0.0097 ± 0.00085. For the same binder, the “peptide microarray binding signal” value [4, 7] was 0.0064 ± 0.00042 and the “peptide microarray binding signal” value [4, 8] was 0.00375 ± 0.00014.

B3: H3 1-13 A Rcit T Kme Q T A R K S T G G (peptide)
chain: ARTKQTARKSTGG
For B3, the “peptide microarray binding signal” value ([1]; peptide modifications: H3R2cit H3K4me1, binder concentration: 50 nM) was 0.00831 ± 0.00021, the “peptide microarray binding signal” value ([1]; peptide modifications: H3R2cit H3K4me1, binder concentration: 500 nM) was 0.0204 ± 0.0024 and the “peptide microarray binding signal” value ([2]; peptide modifications: H3R2cit H3K4me1, binder concentration: 10 nM) was 0.0217 ± 0.0012. For the same binder, the “peptide microarray binding signal” value ([2]; peptide modifications: H3R2cit H3K4me1, binder concentration: 100 nM) was 0.148 ± 0.015, the “peptide microarray binding signal” value [3, 9] was 0.0371 ± 0.0013 and the “peptide microarray binding signal” value [3, 10] was 0.02 ± 0.0022. For the same binder, the “peptide microarray binding signal” value [4, 9] was 0.00468 ± 0.0004 and the “peptide microarray binding signal” value [4, 10] was 0.00202 ± 3.2e-05.

B4: H3 1-13 A R T Kme3 Q T A R Kac S T G G (peptide)
chain: ARTKQTARKSTGG
For B4, the “peptide microarray binding signal” value ([1]; peptide modifications: H3K4me3 H3K9ac, binder concentration: 50 nM) was 0.00768 ± 0.00092, the “peptide microarray binding signal” value ([1]; peptide modifications: H3K4me3 H3K9ac, binder concentration: 500 nM) was 0.00948 ± 0.00033 and the “peptide microarray binding signal” value ([2]; peptide modifications: H3K4me3 H3K9ac, binder concentration: 10 nM) was 0.216 ± 0.039. The “peptide microarray binding signal” value ([2]; peptide modifications: H3K4me3 H3K9ac, binder concentration: 100 nM) was 0.199 ± 0.014, the “peptide microarray binding signal” value [3, 11] was 0.289 ± 0.062 and the “peptide microarray binding signal” value [3, 12] was 0.621 ± 0.31. For the same binder, the “peptide microarray binding signal” value [4, 11] was 0.0528 ± 0.047 and the “peptide microarray binding signal” value [4, 12] was 0.0162 ± 0.0043.

B5: H3 1-13 A R T K Q T A R Kme S T G G (peptide)
chain: ARTKQTARKSTGG
In the case of B5, the “peptide microarray binding signal” value ([1]; peptide modifications: H3K9me1, binder concentration: 50 nM) is reported as 0.0276 ± 0.00028, the “peptide microarray binding signal” value ([1]; peptide modifications: H3K9me1, binder concentration: 500 nM) is reported as 0.0642 ± 0.0027 and the “peptide microarray binding signal” value ([2]; peptide modifications: H3K9me1, binder concentration: 10 nM) is reported as 0.0068 ± 0.00044. The “peptide microarray binding signal” value ([2]; peptide modifications: H3K9me1, binder concentration: 100 nM) was 0.0424 ± 0.0055, the “peptide microarray binding signal” value [3, 13] was 0.00068 ± 2.9e-05 and the “peptide microarray binding signal” value [3, 14] was 0.000628 ± 6.7e-06. For the same binder, the “peptide microarray binding signal” value [4, 13] was 0.00122 ± 7.3e-05 and the “peptide microarray binding signal” value [4, 14] was 0.00098 ± 4.6e-05.

B6: H3 1-13 A R T K Q T A R Kme3 Sph T G G (peptide)
chain: ARTKQTARKSTGG
With B6 the “peptide microarray binding signal” value ([1]; peptide modifications: H3K9me3 H3S10ph, binder concentration: 50 nM) was 0.188 ± 0.014, the “peptide microarray binding signal” value ([1]; peptide modifications: H3K9me3 H3S10ph, binder concentration: 500 nM) was 0.207 ± 0.011 and the “peptide microarray binding signal” value ([2]; peptide modifications: H3K9me3 H3S10ph, binder concentration: 10 nM) was 0.00597 ± 0.00034. The “peptide microarray binding signal” value ([2]; peptide modifications: H3K9me3 H3S10ph, binder concentration: 100 nM) was 0.0173 ± 0.0046, the “peptide microarray binding signal” value [3, 15] was 0.00283 ± 0.001 and the “peptide microarray binding signal” value [3, 16] was 0.000913 ± 0.00014. The “peptide microarray binding signal” value [4, 15] was 0.085 ± 0.021 and the “peptide microarray binding signal” value [4, 16] was 0.049 ± 0.01.

B7: H3 1-13 A R T K Q T A R Kme3 S T G G (peptide)
chain: ARTKQTARKSTGG
B7 was tested, and the “peptide microarray binding signal” value ([1]; peptide modifications: H3K9me3, binder concentration: 50 nM) was 0.422 ± 0.025, the “peptide microarray binding signal” value ([1]; peptide modifications: H3K9me3, binder concentration: 500 nM) was 0.417 ± 0.049 and the “peptide microarray binding signal” value ([2]; peptide modifications: H3K9me3, binder concentration: 10 nM) was 0.0205 ± 0.0055. For the same binder, the “peptide microarray binding signal” value ([2]; peptide modifications: H3K9me3, binder concentration: 100 nM) was 0.0183 ± 0.0029, the “peptide microarray binding signal” value [3, 17] was 0.0544 ± 0.038 and the “peptide microarray binding signal” value [3, 18] was 0.0262 ± 0.0086. The “peptide microarray binding signal” value [4, 17] was 0.228 ± 0.047 and the “peptide microarray binding signal” value [4, 18] was 0.169 ± 0.11.

B8: H3 1-13 A R T K Q T A R Kme Sph T G G (peptide)
chain: ARTKQTARKSTGG
In the case of B8, the “peptide microarray binding signal” value ([1]; peptide modifications: H3K9me1 H3S10ph, binder concentration: 50 nM) is reported as 0.01 ± 0.00047, the “peptide microarray binding signal” value ([1]; peptide modifications: H3K9me1 H3S10ph, binder concentration: 500 nM) is reported as 0.0275 ± 0.00045 and the “peptide microarray binding signal” value ([2]; peptide modifications: H3K9me1 H3S10ph, binder concentration: 10 nM) is reported as 0.00961 ± 0.00044. For the same binder, the “peptide microarray binding signal” value ([2]; peptide modifications: H3K9me1 H3S10ph, binder concentration: 100 nM) was 0.02 ± 0.0008, the “peptide microarray binding signal” value [3, 19] was 0.000831 ± 3.9e-05 and the “peptide microarray binding signal” value [3, 20] was 0.000171 ± 5.1e-06. For the same binder, the “peptide microarray binding signal” value [4, 19] was 0.00233 ± 0.00015 and the “peptide microarray binding signal” value [4, 20] was 0.00138 ± 2.7e-05.

B9: H3 1-13 A R T K Q T A R Kac Sph T G G (peptide)
chain: ARTKQTARKSTGG
For B9, the “peptide microarray binding signal” value ([1]; peptide modifications: H3K9ac H3S10ph, binder concentration: 500 nM) was 0.0136 ± 0.00075, the “peptide microarray binding signal” value ([2]; peptide modifications: H3K9ac H3S10ph, binder concentration: 100 nM) was 0.0173 ± 0.0011 and the “peptide microarray binding signal” value [3, 21] was 0.000925 ± 2.1e-05. The “peptide microarray binding signal” value [4, 21] was 0.00113 ± 0.00013.

B10: H3 1-13 A R T K Q T A R Kac S T G G (peptide)
chain: ARTKQTARKSTGG
With B10 the “peptide microarray binding signal” value ([1]; peptide modifications: H3K9ac, binder concentration: 50 nM) was 0.0143 ± 0.00037, the “peptide microarray binding signal” value ([1]; peptide modifications: H3K9ac, binder concentration: 500 nM) was 0.0461 ± 0.0053 and the “peptide microarray binding signal” value ([2]; peptide modifications: H3K9ac, binder concentration: 10 nM) was 0.0431 ± 0.012. The “peptide microarray binding signal” value ([2]; peptide modifications: H3K9ac, binder concentration: 100 nM) was 0.0776 ± 0.0087, the “peptide microarray binding signal” value [3, 22] was 0.00276 ± 0.00088 and the “peptide microarray binding signal” value [3, 23] was 0.00171 ± 7.1e-05. The “peptide microarray binding signal” value [4, 22] was 0.00554 ± 0.00013 and the “peptide microarray binding signal” value [4, 23] was 0.00185 ± 0.00011.
